Here are results for 51 compounds from PubChem BioAssay AID652233 (Johns Hopkins Ion Channel Center, 2013).

Hit rate of the full screen: of about 2,300 compounds, fewer than 10 were called active.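 How the source made its calls: active means yellow fluorescent protein signal ratio exceeding the buffer control mean by over 5 SD of those controls; inactive means the rest.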 The list is a sample of the results.

The experiment is described as follows: nonspecific effects on YFP-HEK293 ionomycin response – cell-based, parental YFP-HEK293, YFP quench, counter-screen for TMEM16A inhibitor project (AID 652233).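 Further: ratio is mean of duplicate wells from kinetic YFP trace.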 The conditions noted are these: parental YFP-HEK293, iodide YFP quench, at 10 µM. For orientation: The purpose of a counterscreen is to sort out artefacts and off-target activity.
As to `Cc1nc2ccccc2cc1OCc1ccc(F)cc1`, the YFP ratio F(max-min)/F0 was -0.66 (inactive). In the case of `CCCCNC(=O)CSc1nc2n[nH]c(C)c2c(=N)n1-c1cccc(Cl)c1C` it was -0.786 (inactive); in that of `c1ccc(-c2nnc(SCc3nc4ccccc4[nH]3)o2)cc1`, -1.02 (inactive); in that of `COc1ccc(OCC(=O)NCCc2ccc(S(N)(=O)=O)cc2)cc1`, -0.874 (inactive). On to `COc1ccc(S(=O)(=O)NCCCCOc2ccc(Cl)cc2)cc1`, for which the YFP ratio F(max-min)/F0 was -1.14 (inactive).

With `O=C(CNCCC1=CCCCC1)Nc1ccccc1N1CCCCCC1`, the YFP ratio F(max-min)/F0 was -1.09 (inactive). In the case of `CN(c1cccc(NC(=O)c2ccc(CN3CCc4ccccc4C3)cc2)c1)S(C)(=O)=O` it was -0.916 (inactive); in that of `Cc1ccc(-n2ncc3c(N4CCN(c5ccc(F)cc5)CC4)ncnc32)c(C)c1`, -0.733 (inactive).

Consider `CCCCCc1ccc(-c2ccc(C(=O)O)cc2)nc1`, for which the YFP ratio F(max-min)/F0 was -0.857 (inactive). In the case of `O=C(Nc1cccc(S(=O)(=O)Nc2ccc(Cl)cc2)c1)c1ccc2c(c1)OCCO2` it was -1.08 (inactive).

For the compound `S=C(NCc1ccc(Cl)cc1)NC12CC3CC(CC(C3)C1)C2`, the YFP ratio F(max-min)/F0 is -1.22 (inactive). For `Cc1nc(C)c(-c2csc(NCCc3ccccc3)n2)s1` the value was -0.901 (inactive); for `Cc1cc(C)cc(NS(=O)(=O)c2ccc(Oc3ncc(C(F)(F)F)cc3Cl)cc2)c1`, -0.961 (inactive); for `N#Cc1nc(COc2ccc(-c3ccccc3)cc2)oc1NCc1cccnc1`, -0.991 (inactive).

For `Cn1c(=O)n(C)c2cc(S(=O)(=O)N3CCCc4ccccc43)ccc21`, the YFP ratio F(max-min)/F0 was -1.35 (inactive). Consider `COc1ccc(CNc2nnnn2C)cc1`, for which the YFP ratio F(max-min)/F0 is -0.894 (inactive). In the case of `O=C1c2ccccc2C(Nc2ccc3c(c2)OCCO3)N1Cc1ccco1` (stereo unspecified) it was -0.965 (inactive). Turning to `O=C(COC(=O)CCc1c[nH]c(=O)[nH]1)Nc1ccccc1Cl`, the YFP ratio F(max-min)/F0 is -0.772 (inactive). Turning to `N#CC1=C(SCc2ccccc2)NC(=O)C(C#N)C12CCCC2` (stereo unspecified), the YFP ratio F(max-min)/F0 is -0.894 (inactive). In the case of `O=C(COc1ccccc1)NCc1ccc2c(c1)OCO2` it was -1.01 (inactive); in that of `S=C(NCc1cccs1)Nc1ccc(Cl)cc1`, -1.2 (inactive). In the case of `Cc1ccc(C)c(N2CCN(S(=O)(=O)c3ccc4c(c3)oc(=O)n4C)CC2)c1` it was -1.24 (inactive); in that of `Cc1cc(C=O)c(C)n1-c1ccc(NC2CCCCC2)c([N+](=O)[O-])c1`, -0.94 (inactive); in that of `CC(=O)c1c(C)[nH]c(C(=O)COC(=O)c2cccc(S(=O)(=O)N(C)c3ccccc3)c2)c1C`, -1.08 (inactive). For `O=C(Nc1nc(-c2ccc3c(c2)OCO3)cs1)c1ccncc1` the value was -0.891 (inactive). `CC(NC(=O)c1ccco1)C(=O)Nc1nc(-c2ccccn2)cs1` (stereo unspecified): the YFP ratio F(max-min)/F0 was -1.13 (inactive). For `Cc1ccc(N2C(=O)S/C(=C/c3cn(C)c4ccccc34)C2=O)cc1` the value was -0.76 (inactive); for `COc1ccc(CN(C)C(=O)CC(c2ccccc2)c2ccccc2)cc1`, -1.04 (inactive). For `CCOC(=O)N1CCN(C(=O)c2ccc3c(c2)N(Cc2ccc(C)cc2)CCS3)CC1` the value was -1.18 (inactive); for `Cc1noc(C)c1COC(=O)c1cc2ccccc2cc1O`, -0.996 (inactive). In the case of `COc1ccc2[nH]cc(/C=C(/C#N)S(=O)(=O)c3ccccc3)c2c1`, the YFP ratio F(max-min)/F0 was -1.14 (inactive). In the case of `O=C(N/N=C/c1cc(Cl)cc([N+](=O)[O-])c1O)C(O)(c1ccccc1)c1ccccc1` it was -0.984 (inactive). Regarding `Cc1ccc2c(c1)N(S(=O)(=O)c1cc(-c3cc(C)no3)ccc1C)CCO2`, the YFP ratio F(max-min)/F0 is -0.714 (inactive). For `COc1ccc(CCC(=O)c2ccc(OC)cc2)cc1` the value was -1.35 (inactive); for `Cc1ccc(-c2noc(CSc3nnnn3-c3ccccc3)n2)cc1`, -0.963 (inactive); for `CC(C)(C)C(=O)/C(C#N)=C/c1ccc(O)cc1`, -1.08 (inactive). In the case of `COC(=O)c1ccc(COC(=O)c2c(C)nn(Cc3ccccc3Cl)c2Cl)o1` it was -1.29 (inactive). Consider `CC1=NN(c2cccc(Cl)c2)C(=O)C12CC(C)=C(C)CS2` (stereo unspecified), for which the YFP ratio F(max-min)/F0 was -1.3 (inactive). Take `CCOC(=O)c1cccc(NC(=O)CCn2nnc3ccccc32)c1`: the YFP ratio F(max-min)/F0 is -1.02 (inactive). As for `C=C(C)Cn1c(C)cc(C)c(S(=O)(=O)c2ccccc2C)c1=O`, the YFP ratio F(max-min)/F0 is -0.995 (inactive). For `Cc1nc2c(C(=O)NCc3ccc4c(c3)OCO4)c[nH]n2c(=O)c1Cc1ccccc1F` the value was -1.21 (inactive). As for `COC(=O)c1ccc(NC(=O)c2ccccc2NS(=O)(=O)c2ccccc2)cc1`, the YFP ratio F(max-min)/F0 was -0.979 (inactive). In the case of `O=C(NC(=S)Nc1ccccc1C(=O)O)c1ccc(-c2ccc(Br)cc2)o1` it was -1.06 (inactive); in that of `CN1c2ccc(C=O)c3c(C=O)ccc(c23)N(C)C1(C)C`, -1 (inactive); in that of `Cc1ccccc1-n1nnnc1SCCCC(=O)c1ccc(F)cc1`, -1.2 (inactive). In the case of `Cc1ccc(F)cc1NC(=O)Cc1nn(C)c(=O)c2ccccc12` it was -1.06 (inactive). For `CC(C)CNC(=S)NNC(=O)c1nn(C)cc1Cl` the value was -0.979 (inactive); for `Cc1ccc(-n2[nH]c(C)c(/C=N/N3C(=O)c4cccc5cccc(c45)C3=O)c2=O)cc1`, -0.991 (inactive); for `Cc1nc(SCC(=O)N2CCc3ccccc3C2)c2c(C)c(C)sc2n1`, -1.07 (inactive). For the compound `CSc1nsc(NC(=O)Nc2ccccc2)n1`, the YFP ratio F(max-min)/F0 is -0.839 (inactive). For `CCOC(=O)N1CC=C2C(C#N)=C(N)C(C#N)(C#N)[C@H](c3cccs3)[C@H]2C1` the value was -1.01 (inactive).
